The campaign covered roughly 1,300 compounds. About 930 (72%) were called active.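 Rule for the calls: active = fitted curve reaches 40% activation signal increase at or below the top valid tested concentration in every replicate test; inconclusive = replicate tests disagree in their calls; inactive = all replicate tests inactive, including effects opposite the expected signal rise.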 The set was probably picked from earlier hits. Not all results are given here. Results with a measured potency or affinity are listed apart.
Assay: miR-122 inhibitors in Huh7 reporter cells, dose response, cell-based, Huh7 psiCHECK-miR122, Renilla luciferase, cherry-pick (AID 652053)
Details: 48 h; series mostly up to 35 µM

outcome, inactive:
C/C=C/c1ccc([C@H]2[C@@H](CO)N(c3nc(CC)cs3)[C@H]2CNC(C)C)cc1
Cc1cc(C)cc(NC2=NC3(CCCCC3)N=C(N)N2)c1
C/C=C/c1ccc([C@H]2[C@H](CO)N(c3nc(CC)cs3)[C@H]2CNC(C)C)cc1
Cc1cc(N/N=C/c2ccc(O)c(C)c2O)nc(-c2ccccc2O)n1
CCC(=O)Nc1ccc(C(=O)Nc2cccc(C)n2)cc1
C[C@@H]1CN([C@@H](C)CO)C(=O)Cc2cc(NC(=O)Nc3cccc4ccccc34)ccc2O[C@@H]1CN(C)C(=O)NC1CCCCC1
C[C@H](CO)N1C[C@H](C)[C@H](CN(C)C(=O)NC2CCCCC2)Oc2ccc(NC(=O)Nc3cccc4ccccc34)cc2CC1=O
C[C@H](CO)N1C[C@H](C)[C@@H](CN(C)Cc2ccncc2)Oc2ccc(NC(=O)Nc3cccc4ccccc34)cc2CC1=O
CC(C)NC(=O)Nc1ccc2c(c1)CC(=O)N([C@H](C)CO)C[C@@H](C)[C@@H](CN(C)Cc1ccc(Oc3ccccc3)cc1)O2
COc1ccc(NC(C)=O)cc1NC(C)C(=O)Nc1cc(C(F)(F)F)ccc1N1CCOCC1 (stereo unspecified)
COc1cccc(C(=O)Nc2cc([N+](=O)[O-])ccc2N2CCN(C)CC2)c1
CC(C)n1c(/C=C/c2ccccc2)nc2ccccc21
Cc1nc2ccccc2n1S(=O)(=O)c1ccc(F)cc1
COc1ccc(S(=O)(=O)Nc2ccc3c(c2)COC3=O)cc1OC
CC(=O)N1[C@H](CO)[C@H](c2ccc(C3=CCCCC3)cc2)[C@@H]1CNC(=O)CN(C)C
Cc1ccc(C)c(CSc2nnc(-c3cccnc3)o2)c1
COc1ccc(OC)c(Nc2cc(C)nc3nc(C)nn23)c1
Cc1cc(OCC(O)CN2CCOCC2)cc(C)c1Cl (stereo unspecified)
O=C(Nc1cccc([N+](=O)[O-])c1)c1ccc(CSc2ccccc2)cc1
Fc1ccc(-n2nnc(-c3nccs3)n2)cc1
CCc1nc2sc3c(c2c(=O)n1NC(=O)CCl)CCCC3
COc1ccc(CN(C)C[C@@H]2OCCCC[C@@H](C)Oc3ccc(NC(=O)c4ccccc4)cc3C(=O)N([C@H](C)CO)C[C@@H]2C)cc1
COc1cccc(N2CCN(C(=S)Nc3cccc(C)c3)CC2)c1
C/C=C/c1ccc([C@@H]2[C@@H](CO)N(c3nc(CC)cs3)[C@@H]2CNC(C)C)cc1
COc1ccc(CNC(=O)C(c2ccco2)N(C(=O)c2csnn2)c2cccc(C)c2C)cc1 (stereo unspecified)
COc1cc(C(=S)N2CCOCC2)cc(OC)c1OC(=O)c1ccc(F)cc1
O=C(Oc1ccc(C(=S)N2CCOCC2)cc1)c1ccccc1F
O=C(Oc1ccc(C(=S)N2CCOCC2)cc1)c1ccc(F)cc1
O=C(Oc1ccc(C(=S)N2CCOCC2)cc1)c1ccccc1
CCOC(=O)c1ccc(NS(=O)(=O)c2ccc3[nH]c(=O)[nH]c3c2)cc1
CCCNC(=O)NC[C@H]1[C@@H](c2ccc(C3=CCCC3)cc2)[C@@H](CO)N1C(C)=O
CC(=O)N1[C@H](CO)[C@@H](c2ccc(C3=CCCCC3)cc2)[C@@H]1CNC(=O)CN(C)C
CCCNC(=O)NC[C@H]1[C@@H](c2ccc(C3=CCCC3)cc2)[C@H](CO)N1C(=O)CC
CCCNC(=O)NC[C@H]1[C@H](c2ccc(C3=CCCC3)cc2)[C@H](CO)N1C(=O)CC
CCCNC(=O)NC[C@@H]1[C@H](c2ccc(C3=CCCC3)cc2)[C@H](CO)N1C(=O)CC
CCC(=O)N1[C@H](CNC(=O)CN(C)C)[C@@H](c2ccc(C3=CCCC3)cc2)[C@@H]1CO
CCCNC(=O)NC[C@H]1[C@H](c2ccc(C3=CCCC3)cc2)[C@@H](CO)N1C(=O)CC
CCCNC(=O)NC[C@@H]1[C@H](c2ccc(C3=CCCC3)cc2)[C@@H](CO)N1C(=O)CC
CN(C)Cc1cccc(-c2ccccc2)c1O
O=S(=O)(Nc1ccncc1)c1ccc(Cl)cc1
COc1ccc(-c2cccc(-c3cc(=O)oc4cc(OC)cc(OC)c34)c2)cc1
COc1cc(OC)c2c(-c3cccc(-c4ccc(O)cc4)c3)cc(=O)oc2c1
COc1cc(OC)c2c(-c3cccc(-c4ccc(N(C)C)cc4)c3)cc(=O)oc2c1
Cc1cc(C(=O)N2CCc3ccccc32)n(-c2ccccc2)n1
C/C(=N\NC(=O)c1cc(-c2cccs2)nc2ccccc12)c1ccccn1
CC(C)n1cc(NC(=O)c2cc(-c3ccccc3)on2)cn1
O=C(C[C@@H]1CC[C@H]2[C@@H](COC[C@@H](O)CN2C(=O)C2CCCC2)O1)NCc1ccncc1
O=C(COc1ccccc1F)c1ccc(O)cc1O
COc1ccccc1N1CCN(S(=O)(=O)c2ccc(F)cc2)CC1
Cc1c(C(=O)N(C)CCC#N)oc2ccc(S(=O)(=O)N3CCOCC3)cc12
COc1ccc(NC(=O)N(C)C[C@H]2Oc3ccc(NC(=O)Nc4ccc(C(F)(F)F)cc4)cc3CC(=O)N([C@H](C)CO)C[C@@H]2C)cc1
COc1ccc(NC(=O)N(C)C[C@H]2Oc3ccc(NC(=O)Nc4ccc(C(F)(F)F)cc4)cc3CC(=O)N([C@@H](C)CO)C[C@H]2C)cc1
COc1ccc(NC(=O)N(C)C[C@H]2Oc3ccc(NC(=O)Nc4ccc(C(F)(F)F)cc4)cc3CC(=O)N([C@H](C)CO)C[C@H]2C)cc1
C[C@@H]1CN([C@@H](C)CO)C(=O)c2cc(NC(=O)CCC(F)(F)F)ccc2O[C@@H]1CN(C)C(=O)Nc1ccc2c(c1)OCO2
COc1ccc(NC(=O)N(C)C[C@@H]2Oc3ccc(NC(=O)Nc4ccc(C(F)(F)F)cc4)cc3CC(=O)N([C@H](C)CO)C[C@@H]2C)cc1
COc1ccc(NC(=O)N(C)C[C@@H]2Oc3ccc(NC(=O)Nc4ccc(C(F)(F)F)cc4)cc3CC(=O)N([C@@H](C)CO)C[C@H]2C)cc1
Cc1ccc(S(=O)(=O)N(C)C[C@@H]2Oc3ccc(NC(=O)Nc4ccc(C(F)(F)F)cc4)cc3CC(=O)N([C@H](C)CO)C[C@@H]2C)cc1
COc1ccc(NC(=O)N(C)C[C@H]2Oc3ccc(NC(=O)Nc4ccc(C(F)(F)F)cc4)cc3CC(=O)N([C@@H](C)CO)C[C@@H]2C)cc1
Cc1ccc(S(=O)(=O)N(C)C[C@@H]2Oc3ccc(NC(=O)Nc4ccc(C(F)(F)F)cc4)cc3CC(=O)N([C@@H](C)CO)C[C@@H]2C)cc1
COc1ccc(NC(=O)N(C)C[C@@H]2Oc3ccc(NC(=O)Nc4ccc(C(F)(F)F)cc4)cc3CC(=O)N([C@H](C)CO)C[C@H]2C)cc1
CSC(=S)NCc1cccnc1
Cc1ccc(NC(=O)N(C2=NCC(C)S2)c2ccccc2)cc1 (stereo unspecified)
Cc1ccc(SC(C)C(=O)NCCC2=CCCCC2)cc1 (stereo unspecified)
Cn1c(=O)c2cc(S(=O)(=O)NCCC(=O)NCCC3=CCCCC3)ccc2n(C)c1=O
Cc1ccc(-c2nnc(SCc3ccc(C#N)cc3)n2Cc2ccco2)cc1
COc1ccc(OC)c(-n2cc3c(=O)n(C)c(=O)n(C)c3c2)c1
CC(C)c1cc(C(=O)N/N=C/C(Br)=C/c2ccccc2)n[nH]1
O=C(Nc1nc2c(s1)CCc1ccccc1-2)c1ccco1
CCc1nc2ccc(C(=O)N3CCN(C(=O)c4ccco4)CC3)cn2c1N(C)C(=O)COc1ccccc1
Cc1ccc(NC(=O)COc2ccc(Br)cc2CO)cc1
CC(=O)N1[C@H](CNC(=O)CN(C)C)[C@H](c2ccc(C3=CCCCC3)cc2)[C@@H]1CO
CC(=O)N(C)C[C@H]1[C@H](c2ccc(-c3cccnc3)cc2)[C@@H](CO)N1C(=O)C1CC1
CC(=O)N(C)C[C@@H]1[C@@H](c2ccc(-c3cccnc3)cc2)[C@H](CO)N1C(=O)C1CC1
CN1[C@H](CO)[C@@H]2c3ccccc3N(C(=O)c3ccc(F)cc3)C[C@@H]21
CC(=O)N1[C@H](CO)[C@@H]2c3ccccc3N(C(=O)c3ccc(F)cc3)C[C@@H]21
O=C(Nc1ccccc1F)N1C[C@@H]2[C@H](c3ccccc31)[C@H](CO)N2C(=O)c1ccc(F)cc1
CC(=O)N1C[C@H]2[C@@H](c3ccccc31)[C@@H](CO)N2C(=O)c1ccc(F)cc1
O=C(c1ccc(F)cc1)N1C[C@H]2[C@@H](c3ccccc31)[C@H](CO)N2C(=O)c1ccc(F)cc1
O=C(Nc1ccccc1F)N1C[C@H]2[C@@H](c3ccccc31)[C@H](CO)N2C(=O)c1ccc(F)cc1
O=C(Nc1ccccc1F)N1C[C@@H]2[C@H](c3ccccc31)[C@@H](CO)N2C(=O)c1ccc(F)cc1
CC(C)C(=O)Nc1ccc2c(c1)C(=O)N(C)[C@@H]1CC[C@H](CC(=O)NCc3cccc(F)c3)O[C@@H]1CO2
CC(C)C(=O)Nc1ccc2c(c1)C(=O)N(C)[C@@H]1CC[C@@H](CC(=O)NCc3cccc(F)c3)O[C@H]1CO2
CN1C(=O)c2cc(NC(=O)C3CC3)ccc2OC[C@H]2O[C@H](CC(=O)NCc3cccc(F)c3)CC[C@H]21
Cc1ccc2c(CN3CCCc4ccccc43)cc(=O)oc2c1C
C[C@H](CO)N1C[C@H](C)[C@@H](CN(C)Cc2ccncc2)Oc2c(NC(=O)C3CCOCC3)cccc2C1=O
CNC[C@H]1Oc2c(NC(=O)C3CCOCC3)cccc2C(=O)N([C@H](C)CO)C[C@@H]1C

From PubChem BioAssay AID652053 (Broad Institute, 2013)
